# High-throughput results (PubChem BioAssay)
# LEDGF integ inh: blocks HIV-1 LEDGF/p75-dependent DNA integration. TR-FRET IN-LEDGF/p75 DNA integration, Eu/Cy5. hit rate 0.64% among 370,000. inhibition, % at 3.7 µM;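 active means inhibition above the screen-wide mean plus 3 SD, cut at about 13% in these data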;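 further: signal is the Cy5 over europium emission ratio at 671 and 618 nm; 0% = plate median of compound wells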
# UHRF1 MBD2 ctr: blocks human UHRF1 binding to methylated DNA | UHRF1 binding to methylated oligo, TR-FRET | hit rate 0.75% among 370,000 | inhibition, % at 4.4 µM | Q96T88; in the data active means inhibition above about 21%;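 further: UHRF1 SRA domain binding a hemimethylated CpG hairpin DNA probe; 0% = median of test compound wells and 100% = reference inhibitor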
# CASP6 VEID inh: inhibitors of human caspase-6. inhibition, % at 12.5 µM. hit rate 0.53% among 350,000. purified caspase-6, Z-VEID-R110 cleavage fluorescence;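 active means mean inhibition across replicates at least about 35%, with every replicate also reaching that limit, limit read from the data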;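 further: 0% = median of neutral control wells and 100% = no fluorescence left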
# MBD2 DNA inh: MBD2-methylated oligo binding inhibition; TR-FRET, MBD2 binding to methylated oligonucleotide; Q9UBB5; inhibition, % at 4.4 µM; hit rate 0.31% among 370,000; in the data active means inhibition above about 13%
# Target sequence (Q9UBB5 whole entry, looked up): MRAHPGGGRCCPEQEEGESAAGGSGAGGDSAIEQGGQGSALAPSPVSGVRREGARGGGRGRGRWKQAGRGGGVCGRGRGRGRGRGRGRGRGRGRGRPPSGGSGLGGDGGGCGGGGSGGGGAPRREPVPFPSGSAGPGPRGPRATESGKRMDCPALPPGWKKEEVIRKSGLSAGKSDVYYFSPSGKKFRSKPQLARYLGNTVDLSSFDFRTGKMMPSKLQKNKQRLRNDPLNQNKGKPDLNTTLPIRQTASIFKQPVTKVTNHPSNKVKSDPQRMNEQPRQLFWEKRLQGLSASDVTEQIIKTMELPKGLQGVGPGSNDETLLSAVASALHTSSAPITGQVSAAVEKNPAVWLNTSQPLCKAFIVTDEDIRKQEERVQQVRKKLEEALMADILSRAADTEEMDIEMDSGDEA
# Starred values were filed as active, the others as inactive; nt = no result given. In the library only some 1.4% were active in any assay of this set; here they are far more common.
SMILES,LEDGF integ inh,UHRF1 MBD2 ctr,CASP6 VEID inh,MBD2 DNA inh
CCNC(=O)C[C@@H]1C=C[C@@H](NC(=O)C2CC2)[C@@H](CO)O1,nt,nt,10,nt
CC(C)NC(=O)N(C)C[C@H]1Oc2ccc(NC(=O)C3CC3)cc2C(=O)N([C@@H](C)CO)C[C@H]1C,nt,nt,1,nt
CC1=NN(c2ccccc2)C(=O)/C1=C\c1ccc(Oc2ccc([N+](=O)[O-])cc2[N+](=O)[O-])cc1,31*,19,-3,15*
CO[C@@H]1CN(C)C(=O)c2cc(NS(=O)(=O)c3cn(C)cn3)ccc2OC[C@H](C)N(CC2CC2)C[C@@H]1C,nt,nt,5,nt
O=C(O)[C@@H]1[C@@H](CO)[C@@H]2Cn3c(ccc(-c4ccc(F)cc4)c3=O)[C@@H]2N1CCc1ccccc1,nt,nt,-1,nt
Brc1ccc2cccnc2c1,-2,2,nt,1
C[C@H]1CCCCO[C@H](CN(C)S(=O)(=O)c2cn(C)cn2)[C@@H](C)CN([C@@H](C)CO)C(=O)c2cc(NC(=O)Nc3ccccc3)ccc2O1,nt,nt,0,nt
CC1=NN(c2ccccc2)C(=O)/C1=C\c1sccc1C,-3,-8,0,-2
O=C(NCc1ccc(F)cc1)c1ccc(NC(=O)C2CCCO2)cc1 (configuration not stated),-1,38*,-1,2
COC(=O)[C@H](C)NC(=O)c1cc2c(cn1)[nH]c1ccccc12,-1,0,-3,4
C/C(=N/NS(=O)(=O)c1ccc(Cl)cc1)c1cccc(NC(=O)c2ccncc2)c1,1,0,92*,-2
O=C(C1CCCC1)N1CC2(C1)[C@H](c1ccccc1)[C@@H](CO)N2C(=O)NC1CCCC1,nt,nt,0,nt
S=C(NCc1ccc(Cl)cc1)NCc1ccccn1,-5,-1,1,4
CCCCCNCC(=O)Nc1cc(C(F)(F)F)ccc1OCCOC,0,48*,-2,-10
CCc1ccc(S(=O)(=O)Nc2ccc(-c3ccc4nncn4n3)cc2)s1,-4,23*,-1,0
O=CNCC(=O)NC1CCCCCC1,3,24*,0,-3
Nc1ccc(C#Cc2ccc3c(=O)c4ccccc4oc3c2)cc1,9,23*,-2,12
O=C(/C=C/c1ccc([N+](=O)[O-])cc1)NCCc1ccc(F)cc1,-2,-2,1,0
Cn1c(C(=O)N2CCCC(Nc3ccc(F)cc3)C2)cc2ccccc21 (configuration not stated),1,-2,41*,-2
N=C1CCCN1CC(=O)c1ccc(Br)cc1,0,22*,nt,6
Cc1ccc(S(=O)(=O)N2CCC(C(=O)OCc3ccccc3)CC2)cc1C,2,0,2,-1
CCC[C@@H](CN1CCC[C@H]1CN1C(N)=NC[C@H]1CC(C)C)N1C[C@@H](Cc2ccccc2)N(CCc2ccc(Cl)c(Cl)c2)C1=N,-1,15,36*,5
O=S(=O)(N1CCCCC1)n1c(Cc2ccccc2)nc2ccccc21,0,35*,nt,5
O=C(N/N=C\C=C\c1ccc2c(c1)OCO2)c1cccnc1,-2,33*,3,-4
Cc1ccc(S(=O)(=O)N(CC(=O)O)Cc2ccco2)cc1,1,7,63*,1
SMILES,LEDGF integ inh,UHRF1 MBD2 ctr,CASP6 VEID inh,MBD2 DNA inh
C[C@@H]1CN([C@H](C)CO)C(=O)c2cc(NC(=O)Cn3cnnn3)ccc2O[C@@H]1CN(C)S(=O)(=O)c1cccs1,nt,nt,1,nt
COc1ccc(C(=O)Nc2ccc3c(c2)OC[C@@H](C)N(C(C)=O)C[C@H](C)[C@@H](OC)CN(C)C3=O)cc1,nt,nt,-2,nt
O=C(c1ccco1)N1CCN(C(c2cccs2)c2nnnn2C2CCCCC2)CC1 (configuration not stated),2,86*,-2,4
COc1ccc(S(=O)(=O)N(C)C[C@H]2OCCCC[C@@H](C)Oc3ccc(NC(=O)Nc4ccc5c(c4)OCO5)cc3C(=O)N([C@@H](C)CO)C[C@H]2C)cc1,nt,nt,0,nt
Nc1cc2c(cc1[N+](=O)[O-])-c1ccccc1C2=NO,-4,1,0,-1
O=C(Nc1ccccc1)c1cccc(NC(=O)c2ccco2)c1,0,-1,2,-6
COc1ccc(CN(C)CCCn2cnc3c(SC)ncnc32)cc1OC,-4,29*,10,3
C#CCOc1ccc(CNC[C@H]2O[C@@H](n3ccc(N)nc3=O)[C@H](O)[C@@H]2O)cc1,1,-2,39*,0
C/C(=N\Nc1ccc(Cl)c(C(=O)O)c1)c1cccs1,3,17,4,2
O=C(O)CN1C(=O)/C(=C\c2cccc(OCc3ccc(Cl)cc3Cl)c2)SC1=S,6,-5,60*,-11
O=C(CN1C(=O)/C(=C/c2ccco2)SC1=S)NC1CCS(=O)(=O)C1 (configuration not stated),55*,52*,49*,0
O=C1NN(c2ccccc2)C(=O)/C1=C\c1coc2ccc(O)cc2c1=O,0,5,39*,5
Cc1ccc2nc(C(C)(C)C)c(Cc3ccsc3)n2c1,6,18,9,7
C[C@@H]1C=C(C(=O)O)O[C@H](OCc2ccc(CO)cc2)C1,1,55*,2,0
CCCCOc1ccc(C(=O)OCC(=O)N2CCOCC2)cc1,2,5,61*,-3
CCCNC(=O)c1cc2c(c(-c3cccc(-c4cc5ccccc5o4)c3)n1)[C@@H](CCO)N(C(=O)NC(C)C)C2,-4,28*,1,-5
C[C@H]1CN([C@@H](C)CO)C(=O)Cc2cc(NC(=O)Nc3ccccc3)ccc2O[C@H]1CN(C)C(=O)NC1CCCCC1,nt,nt,2,nt
C[C@@H]1CN([C@@H](C)CO)C(=O)Cc2cc(NS(=O)(=O)c3ccc(Cl)cc3)ccc2O[C@H]1CN(C)S(=O)(=O)c1cccs1,nt,nt,0,nt
CCOc1ccc(Nc2nc(N3CCOCC3)nc(N3CCOCC3)n2)cc1,0,-3,41*,-7
COc1ccc(NC(=O)c2ccc(C(=O)Nc3ccc(OC)cc3OC)cc2)c(OC)c1,1,-1,0,1
COc1ccc(-c2ccc(C(=O)NCC(C)C)c3occc23)c(C)c1,-4,49*,4,7
Cn1cnc(S(=O)(=O)N2C[C@H](O)COC[C@@H]3O[C@H](CC(=O)N4CCN(c5ccccc5)CC4)CC[C@H]32)c1,nt,nt,-2,nt
COc1ccc(CNC(=O)C[C@@H]2C[C@@H]3c4cc(NC(=O)NC5CCCC5)ccc4O[C@@H]3[C@H](CO)O2)cc1,nt,nt,2,nt
CCN(CC)C(=O)[C@H]1C[C@H](CC(=O)NCCCN(C)C)C(=O)N2CCc3c([nH]c4cc(CCC(=O)N(C)C)ccc34)[C@]12C,-6,7,-25,2
Cc1ccc(/C=C2\SC(=S)N(NS(=O)(=O)c3ccc(C)cc3)C2=O)cc1,-5,-3,10,-5
CO[C@@H]1CN(C)C(=O)c2cc(NC(=O)NC(C)C)ccc2OC[C@H](C)N(Cc2ccccn2)C[C@@H]1C,nt,nt,0,nt
CN(CCC#N)C(=O)COC(=O)c1c2c(nc3ccccc13)/C(=C/c1ccco1)CC2,79*,86*,nt,64*
Cc1ccc(NC(=O)CN2C(=O)N/C(=C/c3cc(C)n(-c4ccc(C(=O)O)cc4)c3C)C2=O)cc1,7,5,54*,-5
CCOC(=O)C1=C(C)N=c2sc(=Cc3cc(Cl)c(OCC(=O)O)c(Cl)c3)c(=O)n2C1c1cccc(OC)c1 (configuration not stated),7,-1,38*,0
